Values without a mark were called inactive. Activity calls are given as the source filed them. Rule as the data show it, unless noted: active = inhibition above about 33%; inactive = the rest.

Test [1] can be described thus: StAR promoter reporter inhibitors, counter-screen for LRH-1 inverse agonist project, cell-based, luminescence, high throughput (AID 651611; in the data active = inhibition above about 28%). The settings on record: StAR promoter luciferase reporter counterscreen, at 3.6 µM, hits give high values. (Counterscreens check selectivity or assay interference.)
The target in test [2] is Nuclear receptor subfamily 5 group A member 2 (Homo sapiens) (UniProt O00482). In words: LRH-1 (NR5A2) inverse agonists, retest, confirmation, cell-based, luminescence (AID 651613; in the data active = inhibition above about 42%;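 also: HEK293T cells co-transfected with LRH-1 and StAR promoter luciferase reporter; 0% = vehicle wells and 100% = parental cells lacking receptor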). The settings on record: cell-based LRH-1 luciferase reporter, inverse agonism; at 3.6 µM; hits give high values.
Sequence of Nuclear receptor subfamily 5 group A member 2 (Homo sapiens) (O00482 whole entry, looked up): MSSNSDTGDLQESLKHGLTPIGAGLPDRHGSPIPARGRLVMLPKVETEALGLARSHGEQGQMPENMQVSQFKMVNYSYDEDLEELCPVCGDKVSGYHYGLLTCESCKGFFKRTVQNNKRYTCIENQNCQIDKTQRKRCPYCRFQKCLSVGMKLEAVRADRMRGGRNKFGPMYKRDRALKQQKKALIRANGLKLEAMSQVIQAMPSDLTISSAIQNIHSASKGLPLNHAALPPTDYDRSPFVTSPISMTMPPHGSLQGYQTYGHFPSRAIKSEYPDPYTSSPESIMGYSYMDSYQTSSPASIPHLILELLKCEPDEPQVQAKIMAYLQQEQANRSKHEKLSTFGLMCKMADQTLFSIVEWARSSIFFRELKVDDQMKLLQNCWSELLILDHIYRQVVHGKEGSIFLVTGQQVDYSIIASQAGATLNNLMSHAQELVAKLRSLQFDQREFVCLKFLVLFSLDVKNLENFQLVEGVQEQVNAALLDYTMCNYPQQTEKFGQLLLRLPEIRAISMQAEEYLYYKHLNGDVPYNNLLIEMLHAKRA
Test [3] addresses Steroidogenic factor 1 (Homo sapiens) (UniProt Q13285). In words: SF1 (NR5A1) inverse agonists, counter-screen for LRH-1 inverse agonist project, cell-based, luminescence, high throughput (AID 651614; in the data active = inhibition above about 44%;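 also: cells cotransfected with StAR promoter reporter and SF1 expression vector; 0% = vehicle on cells with receptor and 100% = vehicle on cells lacking receptor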). As to conditions: cell-based SF1 luciferase reporter, at 3.6 µM, hits give high values.
Test [4] in a line: VP16 transactivation reporter inhibitors, counter-screen for LRH-1 inverse agonist project, cell-based, luminescence, high throughput (AID 651615). As to conditions: Gal4-VP16 luciferase reporter cells, at 3.6 µM, hits give high values.

Sequence of Steroidogenic factor 1 (Homo sapiens) (Q13285 whole entry, looked up, the tested form may be a part): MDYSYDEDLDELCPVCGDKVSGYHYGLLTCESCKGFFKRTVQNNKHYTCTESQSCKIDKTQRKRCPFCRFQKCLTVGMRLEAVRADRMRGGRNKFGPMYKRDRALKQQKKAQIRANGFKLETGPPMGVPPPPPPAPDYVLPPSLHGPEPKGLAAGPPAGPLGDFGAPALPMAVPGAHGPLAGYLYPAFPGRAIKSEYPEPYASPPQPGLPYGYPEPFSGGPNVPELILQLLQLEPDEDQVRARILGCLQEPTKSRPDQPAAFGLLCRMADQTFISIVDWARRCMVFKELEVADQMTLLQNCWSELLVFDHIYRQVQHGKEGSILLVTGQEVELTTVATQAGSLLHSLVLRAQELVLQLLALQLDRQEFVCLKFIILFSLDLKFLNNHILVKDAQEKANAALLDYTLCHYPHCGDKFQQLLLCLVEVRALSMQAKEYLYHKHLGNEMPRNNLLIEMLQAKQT

The inhibition is the relative decrease from the control value, in per cent. For the molecule `Cc1nnsc1S(=O)c1ccc(Br)cc1` (stereo not given), the inhibition in test [1] was 4.11%; in test [2], 45.4% (active); in test [3], 44.9% (active); in test [4] it was 3.37%.

Consider `CCOc1ccc(CCNC(=O)CN2C(=O)NC3(CCc4ccccc43)C2=O)cc1OCC` (stereo not given), for which the inhibition in test [1] is 13.9%; in test [2], 49.8% (active); in test [3], 45.7% (active); in test [4] it was -14%.

As to `O=C(c1ccccc1)N(NC(=O)C(O)(c1ccccc1)c1ccccc1)c1cccc(F)c1`, the inhibition in test [1] is -4.21%; in test [2] it was 61.5% (active); in test [3] it was 53% (active); in test [4] it was 30.2%.

With `Cc1ccc(C)c(NC(=O)CSc2nnc(CCNC(=O)OC(C)(C)C)o2)c1`, the inhibition in test [1] was 20.9%; in test [2] it was 59.2% (active); in test [3], 59.8% (active); in test [4] it was -2.78%.

Consider `O=C(c1ccccc1)c1ccc2nc(N3CCN(C(=O)c4ccco4)CC3)c3nncn3c2c1`, for which the inhibition is 3.94% in test [1], 43% (active) in test [2], 44.3% (active) in test [3] and -14.2% in test [4].

In the case of `O=C(Nc1ccc(F)cc1)C(c1cc2ccccc2o1)N1CCN(c2cccc(C(F)(F)F)n2)CC1` (stereo not given), the inhibition in test [1] was 11%; in test [2], 24.9%; in test [3], 35.4%; in test [4] it was 16.1%.

As to `O=C(Nc1cccc(NC(=O)c2ccc([N+](=O)[O-])o2)c1)c1ccco1`, the inhibition in test [1] was 23.5%; in test [2] it was 69% (active); in test [3], 70.5% (active); in test [4], -8.09%.

On to `O=C(c1ccc(=O)n(Cc2ccccc2)n1)N1CCN(C/C=C/c2ccccc2)CC1`, for which the inhibition is 2.26% in test [1], 52.9% (active) in test [2], 28% in test [3] and 5.07% in test [4].

Take `O=[N+]([O-])c1ccc(-n2cnc3ccccc32)c([N+](=O)[O-])c1`: the inhibition was 17.6% in test [1], 54.7% (active) in test [2], 62.1% (active) in test [3] and 9.79% in test [4].

On to `O=C(COC(=O)c1ccc(Br)cc1)Nc1ccccc1Br`, for which the inhibition in test [1] was 9%; in test [2], 50.5% (active); in test [3], 50.1% (active); in test [4], 1.81%.

In the case of `CC(=O)C(C(C)=O)c1c(Cl)c(O)c(O)c2c(C(=O)c3ccccc3)coc12`, the inhibition in test [1] was 73.1% (active); in test [2], 100% (active); in test [3], 92.8% (active); in test [4], 90.2% (active).

`O=C(COc1ccc2c3c(c(=O)oc2c1)CCCC3)NCc1ccccn1`: the inhibition in test [1] is 2.43%; in test [2] it was 57.6% (active); in test [3] it was 56.7% (active); in test [4], -9.09%.

Consider `COc1cccc(C2c3cc4c(cc3OC(N3CCOCC3)C2C)OCO4)c1O` (stereo not given), for which the inhibition in test [1] is 11.7%; in test [2], 51.8% (active); in test [3], 45.3% (active); in test [4], 21.4%.

As for `COc1cc2c(OC(C)=O)c3c(c(-c4ccc5c(c4)OCO5)c2cc1OC)C(=O)OC3`, the inhibition is 55.8% (active) in test [1], 35.4% in test [2], 36.2% in test [3] and 34.7% (active) in test [4].

`COc1ccc(-c2c(-c3ccccc3)c(C(=O)C(=O)NCCCN(C)C)n3ccc4cc(OC)c(OC)cc4c23)cc1OC`: the inhibition in test [1] was 20.4%; in test [2], 40.9%; in test [3] it was 32.1%; in test [4], 2.99%.

Take `CC(=O)Nc1cc(-c2cccnc2)cn2c(-c3ccc(F)cc3)cnc12`: the inhibition was 9.06% in test [1], 51.7% (active) in test [2], 40.5% in test [3] and 0.11% in test [4].

As for `Cc1ccc(NC(=O)COC(=O)c2cc(=O)c3ccccc3o2)c(Br)c1`, the inhibition in test [1] is 7.74%; in test [2] it was 50.4% (active); in test [3], 51.1% (active); in test [4], 2.1%.

With `COCCn1c(SCC(=O)Nc2ccc(C(N)=O)cc2)nc2c([nH]c3ccccc32)c1=O`, the inhibition in test [1] is 24.6%; in test [2], 64.9% (active); in test [3], 61.7% (active); in test [4], -64%.

For `Nc1nc2ccccc2n1/N=C/c1ccc([N+](=O)[O-])s1`, the inhibition was -0.84% in test [1], 61.2% (active) in test [2], 65.1% (active) in test [3] and -3.2% in test [4].

On to `CC(=O)Nc1ccc(C2=CC(=O)CC(C)(C)C2)cc1`, for which the inhibition in test [1] is 15.2%; in test [2], 60.2% (active); in test [3], 55.8% (active); in test [4] it was -10.9%.

On to `CC(=O)N1CCc2c(sc(NC(=O)CCS(=O)(=O)c3ccccc3)c2C#N)C1`, for which the inhibition in test [1] was -5.27%; in test [2], 60.1% (active); in test [3] it was 55.1% (active); in test [4], -11%.

Turning to `OC[C@@H]1CN(Cc2ccc(-c3ccccc3)cc2)C[C@H](n2cnc3c(NCc4ccco4)ncnc32)O1`, the inhibition in test [1] is 22.7%; in test [2], 63.7% (active); in test [3] it was 65% (active); in test [4], 33.6% (active).

As to `N#Cc1c(N)c(C#N)c(-c2ccc(O)cc2)c2c1CCCC2`, the inhibition is 6.6% in test [1], 57.8% (active) in test [2], 53.8% (active) in test [3] and 9.21% in test [4].

Take `O=[N+]([O-])c1ccc(N2CCN(Cc3ccccc3)CC2)c2c1no[n+]2[O-]`: the inhibition was 63.5% (active) in test [1], 57.3% (active) in test [2], 63.1% (active) in test [3] and 25.3% in test [4].

For the molecule `CC(C)[C@H](NC(=O)OCc1ccccc1)C(=O)OCC(=O)Nc1ccc(N2CCOCC2)cc1`, the inhibition was 10.9% in test [1], 59.9% (active) in test [2], 59.2% (active) in test [3] and -0.29% in test [4].
